{"source": "PubChem BioAssay AID1259422", "about": "(The Scripps Research Institute Molecular Screening Center, 2018)", "note": "About 9,300 (1.5%) of roughly 640,000 compounds were called active. This is one part of a sample in which actives are shown more often than they occur. Cut-off read from the data, not from the text of the source: active = inhibition above about 32%; inactive = the rest.", "data": [{"experiment": "TEAD-YAP interaction inhibition, primary screen, TEAD-YAP interaction inhibitor project, luminescence, HEK-TIYL cells (AID 1259422);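 note: 0% = median of test compound wells and 100% = reference inhibitor wells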", "conditions": "TEAD-Gal4/YAP UAS-luciferase luminescence, at 9.12 µM, hits give high values", "values": [{"smiles": "COc1ccc(C(C[N+](=O)[O-])c2c(-c3ccccc3)[nH]c3ccccc23)cc1", "note": "(stereo not given)", "inhibition": "52.6% (active)"}, {"smiles": "COc1ccc(C=C(C#N)C#N)c(C)c1C", "inhibition": "-13.8% (inactive)"}, {"smiles": "CC[n+]1c(/C=C/C=C2\\N(C)c3ccccc3C2(C)C)n(-c2ccccc2)c2ccc(Cl)cc21", "inhibition": "91.8% (active)"}, {"smiles": "O=C1CC(=O)N(C2CCCCCC2)C(=O)N1", "inhibition": "-0.34% (inactive)"}, {"smiles": "C=C(C)CN(CC)C(C)Cc1ccc(OC)c(OC)c1", "note": "(stereo not given)", "inhibition": "-4.32% (inactive)"}, {"smiles": "O=C1NC(=S)NC(=O)C1=Cc1ccc(-c2ccccc2)o1", "inhibition": "1.36% (inactive)"}, {"smiles": "Cc1ccc2nc(NC(=O)c3c(O)c4c(n(Cc5ccco5)c3=O)CCCC4)sc2c1", "inhibition": "-4.37% (inactive)"}, {"smiles": "COc1cc(/C=C2\\C(=O)NC(=O)N(c3ccccc3)C2=O)ccc1O", "inhibition": "11.5% (inactive)"}, {"smiles": "CCOc1ccc(C(Nc2ccccc2)P2(=S)OCC(C)(C)CO2)cc1", "note": "(stereo not given)", "inhibition": "5.04% (inactive)"}, {"smiles": "COc1ccc2c(c1)c(C(=O)N1CCN(C)CC1)c(C)n2C", "inhibition": "-6.79% (inactive)"}, {"smiles": "CCCCC[n+]1ccc(-c2cc[n+](CCCCC)cc2)cc1", "inhibition": "56.5% (active)"}, {"smiles": "c1ccc2c(CCNC3CC4CCC3C4)c[nH]c2c1", "note": "(stereo not given)", "inhibition": "-1.36% (inactive)"}, {"smiles": "Cc1ccc(NC(=O)C2C3c4ccccc4C(c4ccccc43)C2C(=O)O)cc1", "note": "(stereo not given)", "inhibition": "-0.29% (inactive)"}, {"smiles": "CN(C)P(=O)(c1cccc(C(=O)O)c1)N(C)C", "inhibition": "-4.89% (inactive)"}, {"smiles": "CC1=CC(=Cc2sc3ccccc3[n+]2C)C=C(C)O1", "inhibition": "85.8% (active)"}, {"smiles": "CCCCOc1ccccc1C1C(C#N)=C(N)Oc2c1c(=O)oc1ccccc21", "note": "(stereo not given)", "inhibition": "-0.47% (inactive)"}, {"smiles": "CC(=O)Nc1cc([N+](=O)[O-])ccc1N1CCN(C)CC1", "inhibition": "-2.87% (inactive)"}, {"smiles": "CCC(=O)C1=C(C)OC(N)=C(C(=O)OC)C12C(=O)Nc1ccccc12", "note": "(stereo not given)", "inhibition": "3.18% (inactive)"}, {"smiles": "C[C@@H]1C[C@H]2CC[C@H](O2)[C@H](C)C(=O)O[C@@H](C)C[C@@H]2CC[C@@H](O2)[C@@H](C)C(=O)O[C@H](C)C[C@H]2CC[C@H](O2)[C@H](C)C(=O)O[C@@H](C)C[C@@H]2CC[C@@H](O2)[C@@H](C)C(=O)O1", "inhibition": "94.6% (active)"}, {"smiles": "N#C/C(=C\\c1cc2c(cc1Cl)OCO2)c1nn(CCO)c(N)c1C#N", "inhibition": "-18.8% (inactive)"}, {"smiles": "CCCCCCOc1ccc(C=C2C(=O)NC(=S)NC2=O)cc1", "inhibition": "13% (inactive)"}, {"smiles": "CCOc1cc2c(cc1C=C(C#N)C#N)OCO2", "inhibition": "-1.58% (inactive)"}, {"smiles": "COc1ccc(-n2c(-c3ccccc3)nc3ccccc3c2=O)cc1", "inhibition": "1.69% (inactive)"}, {"smiles": "CCOC(=O)C1=C(N)Oc2n[nH]c(C)c2C12C(=O)Nc1ccc(Br)cc12", "note": "(stereo not given)", "inhibition": "4.72% (inactive)"}, {"smiles": "O=C(c1ccccc1)c1cc(Cl)ccc1N1C(=O)c2ccccc2C1=O", "inhibition": "-3.06% (inactive)"}, {"smiles": "Cc1[nH]c2c(F)cccc2c1CCN", "inhibition": "1.82% (inactive)"}, {"smiles": "COc1cc(CN2CCN(C)CC2)ccc1O", "inhibition": "4.62% (inactive)"}, {"smiles": "c1ccc2c(c1)[I+]c1ccccc1-2", "inhibition": "60% (active)"}, {"smiles": "CCOC(=O)C1C2NC(=S)NC1(C)Oc1cc(OC)ccc12", "note": "(stereo not given)", "inhibition": "0.95% (inactive)"}, {"smiles": "N#Cc1ccc(NC(=O)COC(=O)CCC2CCCC2)cc1Cl", "inhibition": "0.25% (inactive)"}, {"smiles": "CN[C@@H]1C[C@H]2O[C@@](C)([C@@H]1OC)n1c3ccccc3c3c4c(c5c6ccccc6n2c5c31)C(=O)NC4", "inhibition": "102% (active)"}, {"smiles": "Cc1cc2c(cc1Br)NC(=O)C2(c1c(O)n(C)c(=O)n(C)c1=O)C(C#N)C#N", "note": "(stereo not given)", "inhibition": "-14.6% (inactive)"}, {"smiles": "C=C1C[C@@H](c2ccccc2)N2CCC[C@H]2[C@H]1C", "inhibition": "-6.5% (inactive)"}, {"smiles": "C(=N\\N1CCCCC1)/c1c[nH]c2ccccc12", "inhibition": "4.68% (inactive)"}, {"smiles": "O=C(Cc1ccc(F)cc1)N(Cc1ccco1)C1CCN(Cc2ccncc2)CC1", "inhibition": "-7.86% (inactive)"}]}]}
